Shown are actives, neighbours in structure and some others; about 4.2% of the full set was active somewhere.
NALP3 yeast inh: blocks the NALP3 inflammasome reconstituted in yeast. Yeast reconstituted NLRP3/ASC/caspase-1, beta-gal luminescence, 24 h. inhibition, % at 10 µM. 330,000 compounds, 0.39% hits. AID 2825;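 active means inhibition of 50% or more; inactive means inhibition below 50%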;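 further: plate controls were induced DMSO wells for no effect and uninduced yeast grown without galactose for full effect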
tim23-1 inh: tim23-1 yeast growth inhibition. 330,000 compounds, 1.3% hits. AID 463212. inhibition, % at 20 µM. S. cerevisiae tim23-1 growth, BacTiter-Glo luminescence, 24 h;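 active means growth inhibition of the mutant yeast at or above 50%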;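 further: temperature-sensitive mutant grown at 25 °C; plate controls were DMSO-treated mutant yeast for no effect and medium wells lacking yeast for full effect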
V-ATPase pHluor: regulators of yeast V-ATPase proton transport; 350,000 compounds, 0.37% hits; S. cerevisiae, pHLuorin cytosolic pH fluorescence; response, % at 10 µM; in the data active means response mostly above about 7.3%, no sharp cut-off; inactive means mostly below about 5.4%; further: actives read high
TIM10 inh: TIM10 yeast growth inhibition; 330,000 compounds, 1.4% hits; S. cerevisiae TIM10 strain growth, BacTiter-Glo luminescence, 24 h; inhibition, % at 10 µM;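 active means inhibition of 40% or more at the single tested concentration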;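 further: wild-type TIM10 isogenic control strain grown at permissive 25 °C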
tim10-1 inh: inhibits growth of tim10-1 mutant yeast; S. cerevisiae tim10-1 ts strain growth, BacTiter-Glo, 24 h; inhibition, % at 20 µM; 330,000 compounds, 2.2% hits; AID 463190;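 active means inhibition of at least 40%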;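 further: mutant grown at 25 °C; 0% = DMSO wells with yeast and 100% = wells holding no yeast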
NALP1 inh: inhibitors of NALP1 inflammasome in yeast; 280,000 compounds, 0.61% hits; inhibition, % at 10 µM; AID 2071; S. cerevisiae NALP1/ASC/caspase-1 growth, X-gal OD620, 72 h; in the data active means inhibition mostly above about 24%, no sharp cut-off; inactive means mostly below about 32%
tim10 confirm: TIM10 yeast growth inhibition, confirmed | shares compounds with TIM10 inh | S. cerevisiae tim10 strain growth, BacTiter-Glo luminescence, 24 h | inhibition, % at 10 µM | 4,600 compounds, 63% hits | AID 463215;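 active means inhibition of yeast growth at or above a set limit in either of two replicates at 10 µM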;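 further: this counterscreen used the strain with wild-type TIM10; 0% = yeast with DMSO and 100% = medium wells lacking yeast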
* marks the source's active call; other numbers are inactive results; nt = no result shown.

SMILES	NALP3 yeast inh	tim23-1 inh	V-ATPase pHluor	TIM10 inh	tim10-1 inh	NALP1 inh	tim10 confirm
COc1ccc(C(=O)NCCS(=O)(=O)NC2CCCC2)cc1	22.6	5.9	2.1	40.5*	-2.3	nt	2.6
O=C(COc1cccc(NC(=O)c2cccc([N+](=O)[O-])c2)c1)c1ccc(Br)cc1	14.6	29.3	0.8	42.2*	29.2	11.0	30.9*
O=C(NCc1ccc2c(c1)OCO2)c1cc(-c2ccccc2)on1	19.8	17.2	1.7	-6.3	-4.7	0.1	nt
Cn1cccc1Cc1nnc(SCC(=O)N2CCc3ccccc32)n1-c1ccc(F)cc1	3.7	12.4	0.8	1.9	9.1	15.2	nt
O=C(Nc1ccc(Cl)c([N+](=O)[O-])c1)C(Sc1ccccc1)c1ccccc1 (configuration not stated)	21.8	31.9	-3.2	41.8*	27.1	11.1	43.0*
COC(=O)n1c(=O)oc2cc(S(=O)(=O)N3CCOCC3)ccc21	-7.7	16.1	-2.8	-2.6	-0.9	-5.3	nt
CC(C)N(C(=O)[C@H]1C[C@H](CC(=O)NCCCn2ccnc2)C(=O)N2CCc3c([nH]c4cc(-c5ccco5)ccc34)[C@]12C)C(C)C	nt	23.4	-4.0	-8.3	8.3	nt	nt
COc1ccccc1N1C(=O)C=C(Sc2nc(C)cc(C)n2)C1=O	-12.8	-11.4	6.6	41.7*	10.3	-16.9	44.8*
Cc1cc(Nc2ccc(Br)cc2)nc(-c2ccccc2O)n1	17.0	45.5	3.4	43.0*	34.4	-38.1	49.0*
Cc1ccc(Cc2cnc(NC(=O)c3cccs3)s2)cc1	23.1	49.4	-2.3	54.1*	35.0	-8.7	-15.0
C=CCN1N=C(/C=C/c2ccc(C)cc2)CCC1=O	20.3	5.6	0.1	10.8	7.0	3.0	nt
Cc1ccccc1-c1nc(CS(=O)(=O)CC(=O)NC2CC2)c(C)o1	19.5	-4.7	-5.1	-6.9	-5.4	18.1	nt
CCCc1ccc(Oc2c(-c3ccc(O)c(C)c3O)n[nH]c2C)cc1	22.7	-296.6	-4.0	62.9*	-80.5	-12.0	73.2*
COc1cc(C(C)=O)ccc1OCC(O)CN1CCN(c2c(C)cccc2C)CC1 (configuration not stated)	19.0	-2.4	-3.3	96.7*	-6.6	9.9	10.4
CCOc1ccc(S(=O)(=O)n2c([N+](=O)[O-])cnc2C)c(C)c1C	15.4	11.6	-1.8	97.2*	-2.2	-1.0	10.6
Fc1ccc(C2=Nc3cccc4cccc(c34)N2)cc1	22.9	28.6	1.1	43.5*	33.6	3.5	12.8
S=C(NCc1cccs1)Nc1ccc(Br)cc1Cl	32.1	39.4	0.8	41.2*	21.1	19.5	46.0*
CCOC(=O)N1CCC(n2c(SCC(=O)N3CCCC3)nc3ccccc3c2=O)CC1	-1.3	6.6	-1.7	11.2	24.6	3.1	nt
O=C(COc1ccc(Cl)cc1)Nc1ccc2c(c1)CCC2	47.8	37.0	-1.6	40.5*	-7.6	46.9	-20.8
O=C(c1cc2c(s1)-c1ccccc1OC2)N1CCc2ccccc2C1	8.1	37.9	-2.2	13.5	23.9	30.0	nt
O=C(Nc1ccc(Cl)cn1)c1ccc(Oc2ccccc2)cc1	34.5	12.3	-2.1	74.7*	-5.1	4.6	17.4
C=CCn1c(-c2ccc(OC)cc2)csc1=Nc1c(C)n(C)n(-c2ccccc2)c1=O	5.6	48.3	-1.0	41.7*	36.6	1.1	33.1*
O=C1C(=C2SCCCS2)CC/C1=C\c1ccc(F)cc1	25.4	18.4	-1.1	41.9*	-28.3	1.2	40.7*
CCOc1ccc2nc(NC3=NCN(Cc4ccco4)CN3)nc(C)c2c1	nt	nt	nt	nt	nt	-6.6	nt
O=C(O)C1Sc2[nH]c(=O)sc2C2c3cc(Br)ccc3OC(=O)C12 (configuration not stated)	7.3	29.8	-0.1	43.6*	22.4	nt	33.2*
Cc1cc(/C=C\c2ccccc2)nc2ccccc12	22.0	20.6	1.3	52.8*	4.8	2.8	61.7*
CCC(=O)Nc1cccc(-c2cnc3ccccc3n2)c1	16.9	-13.4	-6.6	-1.9	12.2	-2.5	nt
Cc1nn(-c2ccc(F)cc2)c(Cl)c1/C=C/C(=O)N1CCNC(=O)C1	10.0	13.9	-1.3	0.4	2.6	16.5	nt

Bioassay records from PubChem.
